In PubChem BioAssay (NCATS) one finds Potency, outcome and max response data, which are given here for 7 compounds.

Where “and” joins values, the source holds several entries; their conditions need not be identical. Identical values can stand only once. Results filed as inconclusive are left out. Calls of active or inactive are those of the source. Unless noted, calls follow the shape of the dose curve; as a rule, active = well fitted curve in the direction sought with a large enough effect; inconclusive = small, poorly fitted or top-dose-only effect, or another doubt; inactive = no such curve, though single readings can be large; an effect the other way counts as inactive or inconclusive. Some results are limits rather than exact numbers.

A short description of test [1]: Cell Viability - Jurkat (AID 426;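 active = dose-dependent loss of cell ATP signal giving a full or clear fitted curve, ranked by lower potency value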;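 also: potency is read from the fitted curve at half-maximal effect; cells exposed to compound for 40 hours at 37 °C before ATP read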). The settings on record: qHTS. A digest of the protocol:
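Cytotoxicity was scored as loss of cellular ATP, measured by luciferase-based luminescence, in Jurkat clone E6-1 cells after 40 h compound treatment; tamoxifen and doxorubicin served as positive controls.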
On the technique in general: Quantitative high-throughput screening tests each substance at several concentrations.

Test [2] can be described thus: Cell Viability - Hek293 (AID 427;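 active = compounds whose dose-response curve shows a full or clear partial loss of cell viability, called from curve shape rather than a numeric limit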;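 also: potency is read from the fitted curve at half-maximal effect; cells exposed to compound for 40 hours at 37 °C before reading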). Conditions: qHTS. A digest of the protocol: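 Luminescent ATP read-out (CellTiter-Glo, 20 min RT) after 40 hr compound exposure at 37 °C in complete medium. Signal normalized to DMSO (basal) and 100 uM tamoxifen (100% inhibition); concentration-response fitted with the standard Hill equation to give AC50.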
A short description of test [3]: Cell Viability - SH-SY5Y (AID 544).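 Also: cells exposed to compound for 40 hours; 0% = DMSO alone and -100% = 100 µM tamoxifen; nearly all actives have a fitted effect of over 55% in size.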 Conditions: SH-SY5Y neuroblastoma cell viability; viability change, negative = cytotoxic: at 92.2 µM (top of the series). A digest of the protocol:
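Quantitative HTS in SH-SY5Y neuroblastoma cells, 40 hr treatment at 37 °C, ATP content by luciferase luminescence; AC50 from Hill fits.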

Test [4] can be described thus: Cell Viability - Mesenchymal (AID 546).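 Also: cells exposed to compound for 40 hours before reading; 0% = DMSO only and -100% = 100 µM tamoxifen.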 The settings on record: mesenchymal cells viability, qHTS; series mostly up to 91.7 µM. A digest of the protocol: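 CellTiter-Glo luminescence (intracellular ATP, 20 min room temperature) after 40 hr compound exposure at 37 °C of 1000 glomerulus-derived human kidney mesenchymal cells/well; AC50 values obtained by fitting qHTS concentration-response data to the Hill equation.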

Test [5] addresses Cytochrome P450 3A4 (Homo sapiens) (UniProt P08684). The test is described as follows: qHTS Assay for Inhibitors and Substrates of Cytochrome P450 3A4 (AID 884). Also: % is scaled to controls: 0 for no effect and ±100 for the full control effect; nearly all actives have a fitted effect of over 50% in size. Conditions: recombinant CYP3A4, Luciferin-PPXE luminescence; series mostly up to 57.1 µM. A digest of the protocol:
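Luminescent readout of luciferin produced by CYP3A4 (20 nM) dealkylation of Luciferin-PPXE, 25 uM (its KM). NADPH-driven reaction ran 60 min at RT after 10 min compound preincubation; data scaled to 57 uM ketoconazole as 100% inhibition.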

Test [6] is described as follows: MultiTox-Fluor Cytotoxicity Assay - LYMP1-002 - Dead Cells (AID 960).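 Also: 0% = DMSO and 100% = tetraoctylammonium bromide; nearly all actives have a fitted effect of over 60% in size.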 Conditions: LYMP1-002 lymphoblastoid cells, dead-cell protease fluorescence; series mostly up to 46.1 µM. A digest of the protocol: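 Concentration-dependent increases in membrane-leaked protease activity are quantified in LYMP1-002 cells after 16 hr treatment; values are normalized against DMSO and tetraoctylammonium bromide (15 uM) controls and AC50 derived by Hill modeling.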

Test [7] can be described thus: Cell Viability - LYMP2-005 (AID 967).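 Also: plate controls were DMSO only for no effect and 92 µM tetraoctylammonium bromide control for full effect.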 The settings on record: LYMP2-005 lymphoblastoid cell viability; series mostly up to 92.2 µM. A digest of the protocol: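 Human lymphoblastoid LYMP2-005 cells, 2,500 per well in complete medium, rested 5 h at 37C then compound-treated 24 h at 37C. Intracellular ATP read by CellTiter-Glo luminescence after 30 min at room temperature; AC50 from Hill-equation fits of concentration-response data.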

Test [8] can be described thus: Cell Viability - LYMP2-019 (AID 973).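 Also: 0% = DMSO alone and full effect = 92 µM tetraoctylammonium bromide; nearly all actives have a fitted effect of over 55% in size.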 The settings on record: LYMP2-019 lymphoblastoid cell line viability; series mostly up to 92.2 µM. A digest of the protocol: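 AC50 values come from Hill-equation modelling of qHTS concentration-response curves, where viability is measured as luciferase-based ATP luminescence in the lymphoblastoid line after 24 hr compound exposure in complete culture medium.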

The nature of test [9]: Cell Viability - LYMP2-010 (AID 981).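 Also: cells exposed to compound for 24 hours at 37 °C; % is scaled to controls: 0 for no effect and ±100 for the full control effect; nearly all actives have a fitted effect of over 55% in size.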 Conditions: LYMP2-010 lymphoblastoid cell viability, qHTS; series mostly up to 92.2 µM. A digest of the protocol: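 This 24 hr viability screen uses LYMP2-010 lymphoblastoid cells, quantifies ATP via luciferase luminescence, and derives AC50 from Hill fits of qHTS concentration-response data.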
Test [10] can be described thus: Cell Viability - LYMP2-024 (AID 988).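 Also: plate controls were DMSO only for no effect and 92 µM tetraoctylammonium bromide for full effect; nearly all actives have a fitted effect of over 60% in size.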 The settings on record: LYMP2-024 lymphoblastoid cell viability; series mostly up to 92.2 µM. A digest of the protocol:
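Cells at 2500 per well received compound for 24 hr after a 5 hr settling period. Viability was scored by CellTiter-Glo luminescence, with AC50 from Hill fits.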

The nature of test [11]: Cell Viability - LYMP2-026 (AID 989). Also: % is scaled to controls: 0 for no effect and ±100 for the full control effect; nearly all actives have a fitted effect of over 50% in size. The settings on record: LYMP2-026 lymphoblastoid cell viability, qHTS; series mostly up to 92.2 µM. A digest of the protocol: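 Acute toxicity screen in complete culture medium, with 24 hr compound exposure at 37 C. Viability read as cellular ATP via luciferase reaction, with tetraoctylammonium bromide (6.4pM to 92 uM) as positive control.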

A short description of test [12]: Cell Viability - LYMP1-002 - Assay at 40 hr (AID 994).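 Also: 0% = DMSO only and full inhibition = 92 µM tetraoctylammonium bromide; nearly all actives have a fitted effect of over 60% in size.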 Conditions: LYMP1-002 lymphoblastoid cell viability; series mostly up to 92.2 µM. A digest of the protocol:
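Concentration-dependent ATP loss after 40 hr treatment at 37 C defined toxicity; AC50 values were obtained by fitting the standard Hill equation.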

Test [13] addresses Peroxisome proliferator-activated receptor gamma (Homo sapiens) (UniProt P37231). The experiment in a line: qHTS assay for small molecule agonists of peroxisome proliferator-activated receptor gamma signaling (AID 588536; active = well fitted curve in the direction sought with a large enough effect in the signal ratio, with a control signal flat, not every such curve was filed as active; the % refers to the signal ratio;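 also: 0% = DMSO basal wells and 100% = rosiglitazone at 2 µM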). Conditions: HEK293 PPARg-UAS-bla, beta-lactamase ratio, 16 h, percent of rosiglitazone response, DMSO as zero; series mostly up to 76.7 µM. A digest of the protocol: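 Compound treatment: 16 h, 37 C, HEK293 GeneBLAzer cells. Detection: CCF4, 2 h RT. Values: Hill-fit EC50, efficacy as % of 2 uM rosiglitazone.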

Test [14] in a line: qHTS assay for small molecule agonists of retinoid X receptor alpha signaling (AID 588544; calls by dose curve). The settings on record: HEK293T RXRa-UAS-bla, beta-lactamase reporter, 18 h; 530 nm emission.
In test [15] the target is Retinoic acid receptor RXR-alpha (Homo sapiens) (UniProt P19793). The description is as above. The settings on record: HEK293T RXRa-UAS-bla, beta-lactamase reporter, 18 h; series mostly up to 76.7 µM.
Retinoic acid receptor RXR-alpha (Homo sapiens), sequence (P19793 whole entry, looked up): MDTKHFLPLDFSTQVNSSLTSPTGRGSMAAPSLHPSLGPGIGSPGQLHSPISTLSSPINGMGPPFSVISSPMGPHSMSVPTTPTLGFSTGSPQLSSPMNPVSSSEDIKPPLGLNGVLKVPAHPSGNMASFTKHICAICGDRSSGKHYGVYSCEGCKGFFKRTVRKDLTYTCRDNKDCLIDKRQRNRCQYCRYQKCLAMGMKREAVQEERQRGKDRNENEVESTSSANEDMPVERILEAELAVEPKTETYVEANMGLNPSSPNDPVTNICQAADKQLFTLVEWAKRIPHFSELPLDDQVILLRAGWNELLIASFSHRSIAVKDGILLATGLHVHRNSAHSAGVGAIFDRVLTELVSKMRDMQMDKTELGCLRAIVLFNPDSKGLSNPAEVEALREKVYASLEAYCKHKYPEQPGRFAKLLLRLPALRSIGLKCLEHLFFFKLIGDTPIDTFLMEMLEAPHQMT
The target of test [16] is Thyroid hormone receptor beta (Homo sapiens) (UniProt P10828). The test is described as follows: qHTS assay for small molecule agonists of thyroid hormone receptor beta signaling (AID 588545; calls by dose curve). The settings on record: TR-UAS-bla GripTite HEK 293, beta-lactamase ratio, agonist mode, 18 h; series mostly up to 76.7 µM. A digest of the protocol: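 In this cell-based screen, titrated compounds act on HEK 293 cells held in medium with 2% charcoal/dextran FBS, NEAA and pyruvate for 18 hrs at 37 C. Responses are expressed relative to T3 (10 nM) as 100% and basal DMSO as 0%.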
Thyroid hormone receptor beta (Homo sapiens), sequence (P10828 whole entry, looked up): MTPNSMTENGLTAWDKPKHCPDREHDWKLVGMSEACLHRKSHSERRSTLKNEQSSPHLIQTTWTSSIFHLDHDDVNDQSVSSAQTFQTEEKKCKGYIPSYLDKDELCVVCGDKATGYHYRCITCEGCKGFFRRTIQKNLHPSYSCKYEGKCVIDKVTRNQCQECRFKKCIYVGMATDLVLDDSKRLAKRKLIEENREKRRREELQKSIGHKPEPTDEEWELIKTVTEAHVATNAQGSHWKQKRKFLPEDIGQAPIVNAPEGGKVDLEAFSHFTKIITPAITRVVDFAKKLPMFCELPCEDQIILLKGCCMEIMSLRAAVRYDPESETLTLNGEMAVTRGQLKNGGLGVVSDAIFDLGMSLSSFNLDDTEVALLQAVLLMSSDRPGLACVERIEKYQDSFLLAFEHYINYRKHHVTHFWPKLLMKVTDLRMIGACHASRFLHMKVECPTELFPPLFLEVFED

A short description of test [17]: qHTS assay for small molecule antagonists of retinoid X receptor alpha signaling (AID 588546).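 Also: cells stimulated with 9-cis-retinoic acid as agonist; % is scaled to controls: 0 for no effect and ±100 for the full control effect.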 The settings on record: HEK293T RXRa-UAS-bla, beta-lactamase ratio, antagonist mode; measured here: W530 green channel, cytotoxicity proxy. A digest of the protocol:
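Beta-lactamase reporter inhibition, read as CCF4 fluorescence ratio (ex 405, em 460/530 nm) after 2 h at RT. HEK293T UAS-bla cells, 2500/well, were stimulated with 9-cis-RA at 500 or 100 nM final alongside test compound for 18 h at 37 C.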

Test [18] addresses Tumor necrosis factor (Homo sapiens) (UniProt P01375). The test is described as follows: qHTS assay to identify small molecules that stimulate Tumor Necrosis Factor-alpha (TNF-alpha) secretion (AID 651757; active = well fitted curve in the direction sought with a large enough effect in the signal ratio; the % refers to the signal ratio; also: 0% is about no effect). Conditions: Human cells, HTRF 665/615 ratio; series mostly up to 92.2 µM. A digest of the protocol:
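Using 3000 THP-1 cells per well, compounds and controls were applied for 17 hrs at 37 C. Detection followed with two labeled anti-TNF-alpha antibodies (cryptate donor, XL665 acceptor) for 3 hr at room temperature, measured by TR-FRET.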

Test [19] can be described thus: qHTS assay for small molecule antagonists of the retinoid-related orphan receptor gamma (ROR-gamma) signaling pathway - cell viability counter screen (AID 720652; active = well fitted curve in the direction sought with a large enough effect in the repeat runs; an effect the other way counts as inactive or inconclusive;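 also: CHO reporter cells with doxycycline-induced ROR-gamma expression; compound exposure lasted 16 hr before ATP read; % is scaled to controls: 0 for no effect and ±100 for the full control effect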). The settings on record: RORgamma reporter cell line viability counter screen; series mostly up to 92.2 µM. A digest of the protocol: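 ATP-based viability readout in the ROR-gamma reporter CHO cells after 16 hr compound exposure under doxycycline induction.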

The target in test [20] is Nuclear receptor subfamily 1 group I member 2 (Rattus norvegicus) (UniProt Q9R1A7). The experiment in a line: qHTS assay for small molecule activators of the rat pregnane X receptor (rPXR) signaling pathway (AID 651751; call rule not given here; also: 0% is about no effect). The settings on record: rPXR reporter cells, luciferase (One-Glo), 24 h.
Nuclear receptor subfamily 1 group I member 2 (Rattus norvegicus), sequence (Q9R1A7 whole entry, looked up): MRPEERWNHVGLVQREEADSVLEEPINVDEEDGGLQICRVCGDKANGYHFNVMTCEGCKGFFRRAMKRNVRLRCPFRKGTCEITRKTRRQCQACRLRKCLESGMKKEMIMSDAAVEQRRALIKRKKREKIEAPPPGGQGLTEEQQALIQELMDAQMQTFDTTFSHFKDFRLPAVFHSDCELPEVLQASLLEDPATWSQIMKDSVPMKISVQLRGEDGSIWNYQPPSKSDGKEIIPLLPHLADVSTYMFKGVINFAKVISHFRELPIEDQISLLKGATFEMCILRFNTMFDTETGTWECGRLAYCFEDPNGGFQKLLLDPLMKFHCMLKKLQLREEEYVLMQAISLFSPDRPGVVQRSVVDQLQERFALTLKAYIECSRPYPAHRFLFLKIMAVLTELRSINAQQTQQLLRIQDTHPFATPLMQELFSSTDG

Peroxisome proliferator-activated receptor gamma (Homo sapiens), sequence (P37231 whole entry, looked up): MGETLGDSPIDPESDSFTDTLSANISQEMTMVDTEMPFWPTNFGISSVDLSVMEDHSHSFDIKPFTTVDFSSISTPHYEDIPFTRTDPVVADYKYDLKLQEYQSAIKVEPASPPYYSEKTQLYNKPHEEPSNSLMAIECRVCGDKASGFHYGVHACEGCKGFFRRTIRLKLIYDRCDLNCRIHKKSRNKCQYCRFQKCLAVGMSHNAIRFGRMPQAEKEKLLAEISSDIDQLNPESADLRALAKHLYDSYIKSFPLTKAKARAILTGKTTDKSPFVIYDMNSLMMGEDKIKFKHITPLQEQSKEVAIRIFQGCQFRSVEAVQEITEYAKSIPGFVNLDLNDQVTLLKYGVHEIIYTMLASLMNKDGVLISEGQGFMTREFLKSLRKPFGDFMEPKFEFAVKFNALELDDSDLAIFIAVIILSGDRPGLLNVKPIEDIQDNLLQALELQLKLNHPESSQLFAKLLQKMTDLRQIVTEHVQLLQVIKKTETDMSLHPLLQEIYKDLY
Cytochrome P450 3A4 (Homo sapiens), sequence (P08684 whole entry, looked up): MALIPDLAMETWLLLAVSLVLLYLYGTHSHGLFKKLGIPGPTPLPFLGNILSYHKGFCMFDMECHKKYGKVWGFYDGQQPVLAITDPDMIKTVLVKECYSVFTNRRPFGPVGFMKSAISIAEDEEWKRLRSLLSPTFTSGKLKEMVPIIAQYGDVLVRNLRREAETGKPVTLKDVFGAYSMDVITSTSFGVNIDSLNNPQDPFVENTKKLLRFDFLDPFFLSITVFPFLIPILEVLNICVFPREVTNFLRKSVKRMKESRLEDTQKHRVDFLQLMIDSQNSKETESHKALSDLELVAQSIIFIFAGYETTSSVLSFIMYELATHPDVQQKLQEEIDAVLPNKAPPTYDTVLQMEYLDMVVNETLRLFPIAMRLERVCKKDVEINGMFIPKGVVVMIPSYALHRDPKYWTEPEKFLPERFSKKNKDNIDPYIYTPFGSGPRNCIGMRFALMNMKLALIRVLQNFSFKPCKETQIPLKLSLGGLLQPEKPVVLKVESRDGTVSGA
Tumor necrosis factor (Homo sapiens), sequence (P01375 whole entry, looked up): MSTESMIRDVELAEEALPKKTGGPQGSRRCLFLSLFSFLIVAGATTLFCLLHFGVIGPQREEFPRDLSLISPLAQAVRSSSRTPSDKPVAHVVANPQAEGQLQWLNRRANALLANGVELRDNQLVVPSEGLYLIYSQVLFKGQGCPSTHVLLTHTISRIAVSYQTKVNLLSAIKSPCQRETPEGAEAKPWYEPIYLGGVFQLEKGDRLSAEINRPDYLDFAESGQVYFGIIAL

With `ClC(Cl)c1ccccc1`, the Potency in test [1] and in [2] was > 92 µM (inactive) throughout. Further, the Potency entry in test [3], in [4], in test [5], in [6], in test [7] and in test [8] was “inactive” throughout. Further, the Potency entry in [9], in [10], in [11], in [12], in test [16] and in test [19] was “inactive” each time. Besides, the outcome in test [13], in [15] and in test [18] was inactive. In addition, the max response was 1.37% in test [14], 4.33% in [17] and 3.54% (inactive) in test [20].
With `O=C(O)CBr`, the Potency in [1] and in test [2] was > 92 µM (inactive) throughout. Further, the Potency entry in test [3], in test [5], in [7], in test [8], in test [9] and in test [10] was “inactive” in each case. For the same compound, the Potency entry in test [11], in [12], in test [16] and in test [19] was “inactive” in each case. Moreover, the result in test [13], in [15] and in [18] was inactive. Besides, the results for the max response in test [14], in test [17] and in test [20] were -13.9%, -7.96% and 2.42% (inactive), respectively.
`N#CCc1ccccc1`: the Potency in test [1] and in test [2] was > 92 µM (inactive) in each case. For the same compound, the Potency entry in [3], in test [4], in test [5], in [6], in test [7] and in test [8] was “inactive” in each case. Further, the Potency entry in test [9], in test [10], in [11], in test [12] and in [19] was “inactive” each time. Further, the result in test [13], in test [15] and in [18] was inactive. Moreover, the max response was -3.72% in test [14], -0.865% in [17] and 1.21% (inactive) in [20].
`Clc1cccc(Cl)c1Cl`: the Potency in [1] and in test [2] was > 92 µM (inactive) each time. The Potency result in test [3], in test [4], in [5], in test [6], in test [7] and in test [8] was “inactive” throughout. Moreover, the Potency result in [9], in test [10], in test [11], in test [12], in test [16] and in test [19] was “inactive” each time. The outcome in test [13], in test [15] and in [18] was inactive. Besides, the max response in [14] is 4.23% and 3.5%; in test [17] it was 3.05% and -10.8%; in [20], -2.59% (inactive) and 0.772% (inactive).
On to `ClC(Cl)(Cl)C(Cl)(Cl)Cl`, for which the Potency in test [1] and in test [2] was > 92 µM (inactive) in each case. For the same compound, the Potency result in test [3], in test [4], in test [5], in test [6], in [7] and in test [8] was “inactive” in each case. Moreover, the Potency entry in [9], in test [10], in [11], in test [12], in test [16] and in [19] was “inactive” throughout. Also, the outcome in test [13], in test [15] and in test [18] was inactive. The max response in [14] was 0.0695%; in [17], -34.4%; in test [20] it was 6.05% (inactive).
`CCCBr`: the Potency in [1] and in test [2] was > 92 µM (inactive) in each case. In addition, the Potency entry in test [3], in test [4], in test [5], in [6], in test [7] and in test [8] was “inactive” throughout. Also, the Potency result in test [9], in [10], in test [11], in test [12], in [16] and in [19] was “inactive” in each case. Moreover, the result in [13], in test [15] and in [18] was inactive. The max response in [14] was -13.5%; in test [17], -1.75%; in test [20], -1.34% (inactive).
Regarding `CCC(Cl)[N+](=O)[O-]` (configuration not stated), the Potency in test [1] and in test [2] was > 92 µM (inactive) in each case. Moreover, the Potency result in test [3], in test [4], in [5], in [6], in [7] and in test [8] was “inactive” in each case. For the same compound, the Potency result in [9], in test [10], in test [11], in test [12], in test [16] and in [19] was “inactive” each time. For the same compound, the outcome in [13], in test [15] and in [18] was inactive. For the same compound, the figures for the max response in [14], in test [17] and in test [20] were -8.6%, -9.88% and -0.428% (inactive), respectively.
